Experimental data: PubChem BioAssay AID1159580 (chemical genetic matrix, 2015)
Hit rate of the full screen: of about 5,500 compounds, about 2,000 (36%) were called active. Not shown: some 18% with an inconclusive outcome. Rule as the data show it: active = normalized growth mostly below about 0.91 (no sharp cut-off); inconclusive = no clear call, values can overlap the other calls; inactive = mostly above about 0.92. The list shows a part of the results.

Experiment: chemical genetic growth profiling, strain panel (AID 1159580);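 also: tested at 20 µM; growth read once vehicle control cultures reached saturation at 30 °C; 1 = growth at the plate median or of vehicle wells; lower values mean less growth of the strain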
Conditions: growth OD

Measured: normalized growth

C[C@@H]1CC[C@@]2(OC1)OC1C(O)C3C4CC[C@H]5C[C@H](O[C@@H]6O[C@H](CO)[C@H](O[C@@H]7O[C@H](CO)[C@@H](O)[C@H](O[C@@H]8OC[C@@H](O)[C@H](O)[C@H]8O)[C@H]7O[C@@H]7O[C@H](CO)[C@H](O)[C@H](O[C@@H]8O[C@H](CO)[C@@H](O)[C@H](O)[C@H]8O)[C@H]7O)[C@H](O)[C@H]6O)[C@H](O)C[C@]5(C)C4CC[C@]3(C)C1[C@@H]2C (stereo partly specified)
active: S. cerevisiae deletion strains, locus YJR043C, strain POL32, active compounds read low 0.0654 | S. cerevisiae deletion strains, locus YJR066W, strain TOR1, active compounds read low -0.00057 | S. cerevisiae deletion strains, locus YKL009W, strain mrt4, active compounds read low 0.0811 | S. cerevisiae deletion strains, locus YKL068W, active compounds read low 0.0538 | S. cerevisiae deletion strains, locus YKL085W, strain MDH1 (second series), active compounds read low 0.0597 | S. cerevisiae deletion strains, locus YKL085W, strain MDH1, active compounds read low 0.0597 | S. cerevisiae deletion strains, locus YKR001C, strain vps1, active compounds read low 0.0628 | S. cerevisiae deletion strains, locus YLR039C, strain RIC1, active compounds read low 0.0908 | S. cerevisiae deletion strains, locus YLR058C, strain SHM2, active compounds read low 0.0509 | S. cerevisiae deletion strains, locus YLR102C, strain apc9, active compounds read low 0.0549 | S. cerevisiae deletion strains, locus YLR113W, strain HOG1, active compounds read low 0.124 | S. cerevisiae deletion strains, locus YLR262C, strain YPT6 (second series), active compounds read low 0.598 | S. cerevisiae deletion strains, locus YLR262C, strain YPT6, active compounds read low 0.112 | S. cerevisiae deletion strains, locus YLR268W, strain sec22, active compounds read low 0.0616 | S. cerevisiae deletion strains, locus YLR371W, strain rom2, active compounds read low 0.0571 | S. cerevisiae deletion strains, locus YLR418C, strain cdc73, active compounds read low 0.0973 | S. cerevisiae deletion strains, locus YML016C, strain PPZ1, active compounds read low 0.0492 | S. cerevisiae deletion strains, locus YML032C, strain rad52, active compounds read low 0.0633 | S. cerevisiae deletion strains, locus YML124C, strain tub3, active compounds read low 0.0557 | S. cerevisiae deletion strains, locus YMR078C, strain ctf18, active compounds read low 0.064 | S. cerevisiae deletion strains, locus YMR223W, strain ubp8, active compounds read low 0.0562 | S. cerevisiae deletion strains, locus YMR263W, strain SAP30, active compounds read low 0.055 | S. cerevisiae deletion strains, locus YMR307W, strain GAS1, active compounds read low 0.13 | S. cerevisiae deletion strains, locus YNL067W, strain RPL9B, active compounds read low 0.0474 | S. cerevisiae deletion strains, locus YNL153C, strain GIM3, active compounds read low 0.0551 | S. cerevisiae deletion strains, locus YNL183C, strain NPR1, active compounds read low -0.00129 | S. cerevisiae deletion strains, locus YNL233W, strain BNI4, active compounds read low 0.0568 | S. cerevisiae deletion strains, locus YNL250W, strain rad50, active compounds read low 0.0602 | S. cerevisiae deletion strains, locus YNL271C, strain bni1, active compounds read low 0.0573 | S. cerevisiae deletion strains, locus YNL298W, strain CLA4, active compounds read low 0.0588 | S. cerevisiae deletion strains, locus YNL307C, strain MCK1, active compounds read low 0.063 | S. cerevisiae deletion strains, locus YNR052C, strain pop2, active compounds read low 0.0596 | S. cerevisiae deletion strains, locus YOL006C, strain TOP1, active compounds read low 0.131 | S. cerevisiae deletion strains, locus YOL012C, strain htz1 0.172 | S. cerevisiae deletion strains, locus YOL147C, strain pex11, active compounds read low 0.0607 | S. cerevisiae deletion strains, locus YOR061W, strain CKA2, active compounds read low 0.0464 | S. cerevisiae deletion strains, locus YOR069W, strain VPS5, active compounds read low 0.05 | S. cerevisiae deletion strains, locus YOR136W, strain idh2, active compounds read low 0.0668 | S. cerevisiae deletion strains, locus YOR144C, strain elg1, active compounds read low 0.0588 | S. cerevisiae deletion strains, locus YOR184W, strain ser1, active compounds read low 0.0693 | S. cerevisiae deletion strains, locus YOR231W, strain MKK1, active compounds read low 0.0965 | S. cerevisiae deletion strains, locus YOR316C, strain cot1, active compounds read low 0.0539 | S. cerevisiae deletion strains, locus YPL106C, strain sse1, active compounds read low 0.671 | S. cerevisiae deletion strains, locus YPL241C, strain CIN2, active compounds read low 0.0482 | S. cerevisiae deletion strains, locus YPL256C, strain CLN2, active compounds read low 0.109 | S. cerevisiae deletion strains, locus YPR119W, strain clb2, active compounds read low 0.0604 | S. cerevisiae deletion strains, locus YPR141C, strain kar3, active compounds read low 0.0605 | S. cerevisiae deletion strains, locus YPR163C, strain tif3, active compounds read low 0.0646 | S. cerevisiae deletion strains, locus YPR167C, strain met16, active compounds read low 0.0578 | S. cerevisiae deletion strains, strain wtn01, active compounds read low 0.0611 | S. cerevisiae strains, strain wild type, active compounds read low 0.0496
inactive: S. cerevisiae deletion strains, locus YKL160W, strain elf1, active compounds read low 1.01 | S. cerevisiae deletion strains, locus YKR026C, strain gcn3, active compounds read low 1.03 | S. cerevisiae deletion strains, locus YKR091W, strain srl3, active compounds read low 1.02 | S. cerevisiae deletion strains, locus YLL001W, strain dnm1, active compounds read low 0.962 | S. cerevisiae deletion strains, locus YLL026W, active compounds read low 1.01 | S. cerevisiae deletion strains, locus YLL041C, strain sdh2, active compounds read low 1.02 | S. cerevisiae deletion strains, locus YLR027C, strain aat2, active compounds read low 1.01 | S. cerevisiae deletion strains, locus YLR221C, strain rsa3, active compounds read low 0.926 | S. cerevisiae deletion strains, locus YLR258W, strain gsy2, active compounds read low 1.02 | S. cerevisiae deletion strains, locus YLR320W, strain mms22, active compounds read low 0.985 | S. cerevisiae deletion strains, locus YLR342W, strain FKS1, active compounds read low 0.991 | S. cerevisiae deletion strains, locus YLR357W, strain rsc2, active compounds read low 0.875 | S. cerevisiae deletion strains, locus YLR370C, strain arc18, active compounds read low 1.02 | S. cerevisiae deletion strains, locus YLR384C, strain iki3, active compounds read low 1.04 | S. cerevisiae deletion strains, locus YML120C, strain ndi1, active compounds read low 0.925 | S. cerevisiae deletion strains, locus YMR058W, strain fet3, active compounds read low 1.01 | S. cerevisiae deletion strains, locus YMR125W, strain sto1, active compounds read low 1.03 | S. cerevisiae deletion strains, locus YMR129W, active compounds read low 1.03 | S. cerevisiae deletion strains, locus YMR205C, strain PFK2, active compounds read low 0.977 | S. cerevisiae deletion strains, locus YNL071W, strain lat1, active compounds read low 1.03 | S. cerevisiae deletion strains, locus YNL209W, strain ssb2, active compounds read low 1.03 | S. cerevisiae deletion strains, locus YNL248C, strain rpa49, active compounds read low 1.02 | S. cerevisiae deletion strains, locus YNL322C, strain KRE1 (second series), active compounds read low 1.04 | S. cerevisiae deletion strains, locus YNR049C, strain mso1, active compounds read low 1.03 | S. cerevisiae deletion strains, locus YOR001W, strain rrp6, active compounds read low 0.939 | S. cerevisiae deletion strains, locus YOR070C, strain gyp1, active compounds read low 1.02 | S. cerevisiae deletion strains, locus YOR080W, strain dia2, active compounds read low 1.04 | S. cerevisiae deletion strains, locus YOR083W, strain WHI5, active compounds read low 0.974 | S. cerevisiae deletion strains, locus YOR106W, strain vam3, active compounds read low 0.919 | S. cerevisiae deletion strains, locus YOR265W, strain rbl2, active compounds read low 1.04 | S. cerevisiae deletion strains, locus YOR270C, strain vph1, active compounds read low 0.99 | S. cerevisiae deletion strains, locus YOR290C, strain snf2, active compounds read low 0.964 | S. cerevisiae deletion strains, locus YPL051W, strain arl3, active compounds read low 0.95 | S. cerevisiae deletion strains, locus YPL078C, strain atp4, active compounds read low 0.968 | S. cerevisiae deletion strains, locus YPL240C, strain hsp82, active compounds read low 1
